# Assay results reported in the supplement of paper PMC10849652.
# About 7,900 targets were measured; listed, in parts, are those with a hit and a random draw of the rest. About 0.6% of all pairs of compound and target were hits. A number with no mark means an inactive call.
# Experiments:
# Assay in all cases: log2 fold change, soluble protein after heating vs DMSO (PISA); higher = thermal stabilisation; K562 cells, 10 uM, 30 min; active = over 0.2 and 3.5 SD of the protein, either way, in both replicates (recomputed)
# [1] = compound: CS(=O)(=O)c1ccc(-c2cnc(N)c(C(=O)Nc3ccccc3)n2)cc1
# Summary of the method: (§1)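 K562 cells (2×10^6 cells/mL) were treated with 10 μM compound for 30 min, and aliquots were heated for 3 min over 48°C-58°C. Pooled aliquots were extracted in PBS with 0.5% NP-40 at 4°C, and the supernatant after 21,000xg for 90 min was measured by TMTpro 16plex LC-MS/MS with channel sums equalised. Reported thermal stability, relative to control samples and from duplicates, is a log2 fold change.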
# crizotinib = compound: C[C@@H](Oc1cc(-c2cnn(C3CCNCC3)c2)cnc1N)c1c(Cl)ccc(F)c1Cl [crizotinib]
# Summary of the method: as §1
# [2] = compound: C[C@@H]1COCCN1C2=NC(=NC(=C2)C3(CC3)S(=O)(=O)C)C4=C5C=CNC5=CC=C4
# Summary of the method: as §1
# [3] = compound: C[C@H](C1=CC=C(C=C1)C(=O)NC2=C3C=CNC3=NC=C2)N
# Summary of the method: as §1
# duvelisib = compound: C[C@H](Nc1ncnc2nc[nH]c12)c1cc2cccc(Cl)c2c(=O)n1-c1ccccc1 [duvelisib]
# Summary of the method: as §1
# gandotinib = compound: Cc1cc(Nc2cc(CN3CCOCC3)c3nc(C)c(Cc4ccc(Cl)cc4F)n3n2)n[nH]1 [gandotinib]
# Summary of the method: as §1
# tozasertib = compound: Cc1cc(Nc2cc(N3CCN(C)CC3)nc(Sc3ccc(NC(=O)C4CC4)cc3)n2)n[nH]1 [tozasertib]
# Summary of the method: as §1
# [4] = compound: Cc1cc(SCc2sc(-c3ccc(C(F)(F)F)cc3)nc2C)ccc1OCC(=O)O
# Summary of the method: as §1
# doramapimod = compound: Cc1ccc(-n2nc(C(C)(C)C)cc2NC(=O)Nc2ccc(OCCN3CCOCC3)c3ccccc23)cc1 [doramapimod]
# Summary of the method: as §1
# ispinesib = compound: Cc1ccc(C(=O)N(CCCN)[C@@H](c2nc3cc(Cl)ccc3c(=O)n2Cc2ccccc2)C(C)C)cc1 [ispinesib]
# Summary of the method: as §1
# bafetinib = compound: Cc1ccc(NC(=O)c2ccc(CN3CC[C@H](N(C)C)C3)c(C(F)(F)F)c2)cc1Nc1nccc(-c2cncnc2)n1 [bafetinib]
# Summary of the method: as §1
# [5] = compound: Cc1cccc(CC(=O)N2CCc3c2ccc(-c2cn(C)c4ncnc(N)c24)c3F)n1
# Summary of the method: as §1
# nilotinib = compound: Cc1cn(-c2cc(NC(=O)c3ccc(C)c(Nc4nccc(-c5cccnc5)n4)c3)cc(C(F)(F)F)c2)cn1 [nilotinib]
# Summary of the method: as §1
# [6] = compound: Cc1nc(Nc2n[nH]c3c2CN(C(=O)N[C@H](CN(C)C)c2ccccc2)C3(C)C)c2sccc2n1
# Summary of the method: as §1
# dasatinib = compound: Cc1nc(Nc2ncc(C(=O)Nc3c(C)cccc3Cl)s2)cc(N2CCN(CCO)CC2)n1 [dasatinib]
# Summary of the method: as §1
# [7] = compound: Cc1ncc(-c2ccnc(Nc3ccc(S(C)(=O)=O)cc3)n2)n1C(C)C
# Summary of the method: as §1
# [8] = compound: Cn1cc(-c2ccc3c(c2)CCN3C(=O)Cc2cccc(C(F)(F)F)c2)c2c(N)ncnc21
# Summary of the method: as §1
# [9] = compound: Cn1cc(-c2ccc3nnc(C(F)(F)c4ccc5ncccc5c4)n3n2)cn1
# Summary of the method: as §1
# tipifarnib = compound: Cn1cncc1[C@@](N)(c1ccc(Cl)cc1)c1ccc2c(c1)c(-c1cccc(Cl)c1)cc(=O)n2C [tipifarnib]
# Summary of the method: as §1
# mubritinib = compound: FC(F)(F)c1ccc(/C=C/c2nc(COc3ccc(CCCCn4ccnn4)cc3)co2)cc1 [mubritinib]
# Summary of the method: as §1
# UniProt Q8N543, sequence (Q8N543 whole entry, looked up): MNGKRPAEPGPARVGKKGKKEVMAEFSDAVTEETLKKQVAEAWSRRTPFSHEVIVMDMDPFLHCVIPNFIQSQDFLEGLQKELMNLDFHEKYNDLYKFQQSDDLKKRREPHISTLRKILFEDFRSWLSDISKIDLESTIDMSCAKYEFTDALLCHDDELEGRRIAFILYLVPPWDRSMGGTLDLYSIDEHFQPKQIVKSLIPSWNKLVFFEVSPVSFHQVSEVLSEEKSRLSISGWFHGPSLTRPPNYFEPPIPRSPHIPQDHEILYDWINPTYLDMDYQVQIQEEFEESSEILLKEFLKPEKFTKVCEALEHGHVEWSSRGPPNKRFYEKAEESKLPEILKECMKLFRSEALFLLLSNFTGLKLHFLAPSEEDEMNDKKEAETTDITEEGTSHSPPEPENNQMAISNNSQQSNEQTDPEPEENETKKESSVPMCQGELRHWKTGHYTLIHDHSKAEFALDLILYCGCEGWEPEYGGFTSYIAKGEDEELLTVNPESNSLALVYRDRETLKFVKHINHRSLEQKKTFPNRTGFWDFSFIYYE
# UniProt Q96RE7, sequence (Q96RE7 whole entry, looked up): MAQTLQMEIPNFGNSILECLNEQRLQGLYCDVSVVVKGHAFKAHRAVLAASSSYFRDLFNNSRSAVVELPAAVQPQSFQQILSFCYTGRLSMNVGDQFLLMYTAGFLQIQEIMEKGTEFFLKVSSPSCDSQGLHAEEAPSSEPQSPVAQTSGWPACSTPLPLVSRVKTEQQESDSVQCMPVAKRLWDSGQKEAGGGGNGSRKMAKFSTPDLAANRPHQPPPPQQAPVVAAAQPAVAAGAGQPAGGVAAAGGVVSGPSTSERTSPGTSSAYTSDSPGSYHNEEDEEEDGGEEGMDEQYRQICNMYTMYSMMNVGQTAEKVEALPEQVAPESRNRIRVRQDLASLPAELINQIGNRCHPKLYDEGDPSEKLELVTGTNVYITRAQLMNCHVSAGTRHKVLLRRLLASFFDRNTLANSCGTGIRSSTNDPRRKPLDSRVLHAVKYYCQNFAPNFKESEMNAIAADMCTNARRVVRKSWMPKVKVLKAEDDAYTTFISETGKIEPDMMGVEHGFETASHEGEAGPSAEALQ
# UniProt Q96D46, sequence (Q96D46 whole entry, looked up): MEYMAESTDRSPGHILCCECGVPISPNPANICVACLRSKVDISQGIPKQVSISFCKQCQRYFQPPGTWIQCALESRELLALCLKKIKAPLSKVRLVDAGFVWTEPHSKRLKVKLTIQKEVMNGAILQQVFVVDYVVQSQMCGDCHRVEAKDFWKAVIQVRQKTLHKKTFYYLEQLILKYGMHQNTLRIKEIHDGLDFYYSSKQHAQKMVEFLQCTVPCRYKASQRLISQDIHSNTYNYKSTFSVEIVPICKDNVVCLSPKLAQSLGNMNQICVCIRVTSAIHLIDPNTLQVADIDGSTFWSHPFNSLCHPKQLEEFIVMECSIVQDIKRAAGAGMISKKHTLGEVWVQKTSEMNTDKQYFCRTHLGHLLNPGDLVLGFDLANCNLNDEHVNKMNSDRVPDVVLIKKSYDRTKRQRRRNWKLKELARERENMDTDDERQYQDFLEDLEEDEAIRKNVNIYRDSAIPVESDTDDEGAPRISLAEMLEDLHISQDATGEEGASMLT
# UniProt Q15003, sequence (Q15003 whole entry, looked up): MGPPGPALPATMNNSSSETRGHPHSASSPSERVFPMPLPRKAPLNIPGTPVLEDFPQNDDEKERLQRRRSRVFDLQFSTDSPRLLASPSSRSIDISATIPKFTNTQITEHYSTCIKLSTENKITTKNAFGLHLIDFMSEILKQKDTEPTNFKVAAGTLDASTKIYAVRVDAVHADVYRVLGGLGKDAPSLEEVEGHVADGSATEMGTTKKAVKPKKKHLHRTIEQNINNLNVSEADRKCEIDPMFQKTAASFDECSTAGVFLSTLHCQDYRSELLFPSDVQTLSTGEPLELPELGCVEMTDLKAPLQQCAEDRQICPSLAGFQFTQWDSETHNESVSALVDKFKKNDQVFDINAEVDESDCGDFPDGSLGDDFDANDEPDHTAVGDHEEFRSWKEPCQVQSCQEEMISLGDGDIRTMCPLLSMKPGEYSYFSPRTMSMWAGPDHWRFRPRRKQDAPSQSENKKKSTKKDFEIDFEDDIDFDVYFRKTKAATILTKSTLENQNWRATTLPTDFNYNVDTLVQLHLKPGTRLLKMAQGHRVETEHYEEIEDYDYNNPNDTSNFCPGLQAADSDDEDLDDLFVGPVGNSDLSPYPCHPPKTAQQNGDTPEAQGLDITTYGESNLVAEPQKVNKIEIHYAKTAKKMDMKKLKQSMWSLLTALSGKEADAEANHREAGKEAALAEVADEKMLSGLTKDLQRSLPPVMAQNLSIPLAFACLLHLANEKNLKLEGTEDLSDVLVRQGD
# UniProt Q5TFE4, sequence (Q5TFE4 whole entry, looked up): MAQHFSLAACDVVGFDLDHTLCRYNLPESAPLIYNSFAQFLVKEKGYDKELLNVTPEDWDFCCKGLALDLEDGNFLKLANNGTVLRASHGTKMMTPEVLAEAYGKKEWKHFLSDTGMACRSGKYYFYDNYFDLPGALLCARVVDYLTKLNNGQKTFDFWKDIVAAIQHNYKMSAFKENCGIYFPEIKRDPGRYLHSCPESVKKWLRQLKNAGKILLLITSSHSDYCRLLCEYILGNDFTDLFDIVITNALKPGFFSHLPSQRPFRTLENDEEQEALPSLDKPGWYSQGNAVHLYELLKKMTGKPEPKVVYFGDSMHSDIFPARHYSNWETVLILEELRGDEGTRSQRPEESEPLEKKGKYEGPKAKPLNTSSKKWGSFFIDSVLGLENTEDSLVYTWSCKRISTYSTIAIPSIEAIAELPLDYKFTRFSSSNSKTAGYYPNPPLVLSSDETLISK
# UniProt O14524, sequence (O14524 whole entry, looked up): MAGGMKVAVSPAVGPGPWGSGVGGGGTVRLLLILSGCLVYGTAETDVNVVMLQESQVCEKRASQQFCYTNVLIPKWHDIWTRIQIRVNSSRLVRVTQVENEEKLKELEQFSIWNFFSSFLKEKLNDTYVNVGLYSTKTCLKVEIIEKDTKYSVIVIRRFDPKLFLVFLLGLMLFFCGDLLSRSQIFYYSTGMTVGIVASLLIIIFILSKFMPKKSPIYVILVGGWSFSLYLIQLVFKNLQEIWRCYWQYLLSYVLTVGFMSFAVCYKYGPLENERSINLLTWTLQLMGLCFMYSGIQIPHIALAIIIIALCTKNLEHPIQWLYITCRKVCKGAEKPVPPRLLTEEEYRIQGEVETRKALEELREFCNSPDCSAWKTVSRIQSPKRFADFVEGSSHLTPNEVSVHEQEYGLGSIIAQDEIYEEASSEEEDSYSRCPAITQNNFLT
# UniProt Q9UI09, sequence (Q9UI09 whole entry, looked up): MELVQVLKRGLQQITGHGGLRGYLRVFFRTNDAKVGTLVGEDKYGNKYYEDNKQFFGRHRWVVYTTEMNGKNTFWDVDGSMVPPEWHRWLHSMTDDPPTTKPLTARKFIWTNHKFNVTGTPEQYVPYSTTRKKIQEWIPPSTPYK
# UniProt Q9H019, sequence (Q9H019 whole entry, looked up): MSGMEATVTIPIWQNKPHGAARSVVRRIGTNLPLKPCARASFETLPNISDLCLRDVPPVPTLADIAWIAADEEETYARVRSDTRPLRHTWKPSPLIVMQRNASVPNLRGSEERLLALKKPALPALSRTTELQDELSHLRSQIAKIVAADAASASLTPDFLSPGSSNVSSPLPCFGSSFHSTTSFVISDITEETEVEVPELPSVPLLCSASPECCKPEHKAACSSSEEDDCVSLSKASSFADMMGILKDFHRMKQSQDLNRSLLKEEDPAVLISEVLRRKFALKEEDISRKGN
# UniProt O43847, sequence (O43847 whole entry, looked up): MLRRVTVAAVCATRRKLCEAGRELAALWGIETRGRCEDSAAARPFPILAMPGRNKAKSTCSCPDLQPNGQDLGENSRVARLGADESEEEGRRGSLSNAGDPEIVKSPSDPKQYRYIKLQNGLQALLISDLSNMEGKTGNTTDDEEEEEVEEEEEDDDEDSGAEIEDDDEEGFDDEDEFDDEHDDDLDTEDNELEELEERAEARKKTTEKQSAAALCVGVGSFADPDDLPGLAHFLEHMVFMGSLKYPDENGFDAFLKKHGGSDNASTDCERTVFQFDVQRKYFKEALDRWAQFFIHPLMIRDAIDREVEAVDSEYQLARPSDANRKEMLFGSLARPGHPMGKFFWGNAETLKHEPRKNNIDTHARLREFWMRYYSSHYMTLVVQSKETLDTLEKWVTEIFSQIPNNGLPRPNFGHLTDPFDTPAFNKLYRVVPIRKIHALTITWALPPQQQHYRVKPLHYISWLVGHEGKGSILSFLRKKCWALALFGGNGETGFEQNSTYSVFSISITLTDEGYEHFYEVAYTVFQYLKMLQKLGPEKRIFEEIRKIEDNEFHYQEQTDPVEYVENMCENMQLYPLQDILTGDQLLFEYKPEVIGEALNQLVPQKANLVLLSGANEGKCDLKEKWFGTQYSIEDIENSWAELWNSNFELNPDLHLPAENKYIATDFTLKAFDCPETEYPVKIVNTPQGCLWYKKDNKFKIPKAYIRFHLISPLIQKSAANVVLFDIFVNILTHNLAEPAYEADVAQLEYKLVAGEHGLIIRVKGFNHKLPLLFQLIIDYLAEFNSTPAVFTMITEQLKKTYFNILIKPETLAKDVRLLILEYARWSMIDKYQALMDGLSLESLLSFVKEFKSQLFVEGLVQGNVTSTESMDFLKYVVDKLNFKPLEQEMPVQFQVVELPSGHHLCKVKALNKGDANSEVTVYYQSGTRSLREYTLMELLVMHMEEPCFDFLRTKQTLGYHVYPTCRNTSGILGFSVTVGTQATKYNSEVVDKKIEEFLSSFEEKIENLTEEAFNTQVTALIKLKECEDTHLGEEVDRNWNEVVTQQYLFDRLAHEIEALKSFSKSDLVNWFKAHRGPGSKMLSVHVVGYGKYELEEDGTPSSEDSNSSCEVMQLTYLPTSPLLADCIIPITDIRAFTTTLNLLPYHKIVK
Target,log2 fold change [1],log2 fold change (crizotinib),log2 fold change [2],log2 fold change [3],log2 fold change (duvelisib),log2 fold change (gandotinib),log2 fold change (tozasertib),log2 fold change [4],log2 fold change (doramapimod),log2 fold change (ispinesib),log2 fold change (bafetinib),log2 fold change [5],log2 fold change (nilotinib),log2 fold change [6],log2 fold change (dasatinib),log2 fold change [7],log2 fold change [8],log2 fold change [9],log2 fold change (tipifarnib),log2 fold change (mubritinib)
NT5DC1 (UniProt Q5TFE4),0.045,0.071,0.046,-0.052,0.05,0.019,0.004,-0.038,-0.018,0.037,0.043,0.004,0.099,0.069,0.033,-0.016,0.045,0.069,-0.043,0.001
MTFR1L (UniProt Q9H019),0.059,-0.162,-0.088,0.153,-0.146,-0.123,-0.084,0.039,0.042,-0.329,-0.1,0.305,0.014,-0.32,-0.167,-0.038,0.07,0.001,-0.062,–
NOP58 (UniProt Q9Y2X3),0.006,0.047,-0.061,0.242,0.004,0.121,0.025,-0.001,0.098,0.103,0.146,-0.154,0.03,-0.194,0.266,-0.142,-0.194,-0.093,0.067,-0.071
NEMP1 (UniProt O14524),-0.058,-0.121,-0.035,0.011,0.013,-0.1,-0.004,-0.014,0.032,-0.354 (active),-0.147,0.065,-0.186,0.004,-0.009,0.003,-0.007,-0.025,0,0.036
NCAPH (UniProt Q15003),0.049,0.013,-0.017,0.072,0.024,-0.11,0.102,0.081,0.006,-0.064,0.015,0.022,-0.055,-0.049,-0.121,0.041,-0.057,0.019,-0.102,0.019
NUP210 (UniProt Q8TEM1),-0.039,-0.235 (active),0.005,-0.006,-0.002,-0.083,-0.054,0.047,0.002,-0.351 (active),-0.178,0.053,-0.125,-0.009,-0.118,-0.038,0.055,0,-0.039,0.034
NSMCE2 (UniProt Q96MF7),0.001,0.051,-0.038,-0.024,-0.011,-0.131,0.043,-0.042,0.004,0.044,-0.059,0.282 (active),0.014,-0.202,0.025,0.016,0.016,-0.104,0.008,0.009
NACC1 (UniProt Q96RE7),0,0.005,0.082,-0.03,0.103,-0.129,0.161,0.152,-0.064,-0.019,-0.03,-0.039,-0.165,-0.109,-0.198,-0.12,-0.041,0.034,-0.084,-0.03
MRPL34 (UniProt Q9BQ48),-0.004,-0.045,0.077,0.179,-0.079,0.164,-0.002,0.051,0.152,-0.284,0.176,0.035,-0.083,0.248,0.065,-0.064,-0.142,-0.048,0.058,0.032
NDUFA12 (UniProt Q9UI09),0.107,-0.033,0.025,0.015,0.033,-0.206,-0.048,0.115,0.03,-0.385 (active),0,0.089,-0.158,-0.031,-0.107,0.029,0.109,0.062,-0.007,0.326 (active)
"NA, A0A096LPI6",-0.014,0.079,0.03,-0.015,0.018,0.04,-0.034,-0.051,-0.038,0.047,-0.076,-0.043,0,-0.007,-0.005,-0.04,-0.003,-0.028,-0.038,0.024
NOL7 (UniProt Q9UMY1),-0.054,0.065,-0.661,0.415,-0.201,0.124,-0.001,0.003,0.187,-0.052,0.284,-0.107,-0.016,0.146,0.183,-0.073,-0.257,-0.148,0.154,-0.156
NRDC isoform 2 (UniProt O43847),0.034,-0.065,0.054,-0.034,0.008,-0.029,0.02,0.089,-0.036,-0.022,0.022,0.072,-0.019,-0.023,-0.133,0.011,-0.01,-0.044,-0.129,0.088
OGFOD1 (UniProt Q8N543),0.034,-0.001,0.042,0.003,0.046,-0.009,-0.02,-0.021,-0.015,-0.043,-0.042,-0.033,-0.015,0.039,-0.009,-0.021,0.01,0.078,-0.05,-0.04
NMD3 (UniProt Q96D46),0.094,0.003,0.122,-0.179,0.064,0.007,-0.007,0.03,-0.013,0.139,0.071,0.03,0.025,0.316 (active),0.014,0.123,0.083,0.028,-0.107,0.083
MORF4L2 (UniProt Q15014),-0.085,0.013,-0.275 (active),0.053,-0.201,0.085,-0.007,-0.012,0.035,0.011,0.026,-0.055,0.009,0.01,0.045,-0.005,-0.087,-0.131,0.059,-0.076
